# Only a selection was taken, and hits are over-represented in it overall.
# TDP1 cell CPT – qHTS for Inhibitors of human tyrosyl-DNA phosphodiesterase 1 (TDP1): qHTS in cells in presence of CPT | Potency, µM (highest dose often 46.2 µM), inactives show at the highest dose activity change, negative = growth inhibition, most hits filed as inhibitors | 12% of 420,000 active | chicken DT40 Tdp1-/-;hTDP1 cells + 20 nM CPT, ATP luminescence, 48 h; further: potency means the concentration at half of the fitted maximal effect; nearly all actives have a fitted effect of over 55% in size
#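 Chicken DT40 Tdp1-/- cells stably complemented with human TDP1 were seeded at 400 cells/well in medium containing 20 nM camptothecin, exposed to pin-transferred compounds, and grown at 37 °C for at least 48 hr. Viability was read as ATP luminescence.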
# HT1080-NT tox – qHTS for induction of synthetic lethality in tumor cells producing 2HG: qHTS for the HT-1080-NT fibrosarcoma cell line; 1.6% of 360,000 active; HT-1080-NT fibrosarcoma viability, CellTiter-Glo ATP luminescence, 48 h; AID 686970, 2013; Potency, µM (doses to about 46.1 µM), without a hit: at the top dose activity, negative = less viability, usual class: cytotoxic;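 further: NT is the 2HG producing partner of a matched IDH1 knockdown line; potency means the concentration at half of the fitted maximal effect; 0% = DMSO-treated cells and -100% = media-only wells without cells; nearly all actives have a fitted effect of over 55% in size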
#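 HT-1080-NT; 750 cells/well; 5% FBS RPMI; 48 h compound, 37 degrees C; CellTiter-Glo luminescence; curve fitting and curve-class assignment.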
# TDP1 cell noCPT – qHTS for Inhibitors of human tyrosyl-DNA phosphodiesterase 1 (TDP1): qHTS in cells in absence of CPT | DT40 Tdp1-/- hTDP1 cells, no CPT, ATP luminescence, 48 h | 15% of 420,000 active | Potency, µM (series often up to 46.2 µM), without a hit: top-dose activity change, negative = growth inhibition, most hits filed as inhibitors; further: potency means the concentration at half of the fitted maximal effect; nearly all actives have a fitted effect of over 55% in size
#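 Camptothecin absent (DMSO only). Human TDP1-complemented DT40 knockout cells, 400 cells/well, 37 °C for minimum 48 hr; ATP measured via CellTiter-Glo, 30 min dark incubation, luminescence.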
# IL-1B inflam inh – qHTS for Inhibitors of Inflammasome Signaling: IL-1-beta AlphaLISA Primary Screen | THP-1 LPS/ATP IL-1B secretion, AlphaLISA, 16 h; stronger effect = lower value | activity change, % at 57.5 µM | 4.7% of 360,000 active | AID 743279, 2014; in the data active means activity change below about -50%; inconclusive means mostly about -30% to -49%
#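 THP-1 cells pretreated 1 hr with compounds (up to 57.5 uM final), then stimulated with LPS (250 ng/mL final) plus ATP (1.25 mM final); secreted IL-1B measured by AlphaLISA after 16 hr, decreased signal indicating inhibition.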
# 12-LOX inh – Primary qHTS assay for inhibitors of human arachidonate 12S-lipoxygenase (ALOX12): Round 2 | Polyunsaturated fatty acid lipoxygenase ALOX12 (Homo sapiens), P18054 | purified 12hLO, xylenol orange hydroperoxide absorbance | Potency, µM (doses to about 108 µM), for the others: at the highest dose activity change, negative = inhibition, actives largely listed as inhibitors | 1.1% of 580,000 active; further: potency means the concentration at half of the fitted maximal effect
# Target sequence (P18054 whole entry, looked up): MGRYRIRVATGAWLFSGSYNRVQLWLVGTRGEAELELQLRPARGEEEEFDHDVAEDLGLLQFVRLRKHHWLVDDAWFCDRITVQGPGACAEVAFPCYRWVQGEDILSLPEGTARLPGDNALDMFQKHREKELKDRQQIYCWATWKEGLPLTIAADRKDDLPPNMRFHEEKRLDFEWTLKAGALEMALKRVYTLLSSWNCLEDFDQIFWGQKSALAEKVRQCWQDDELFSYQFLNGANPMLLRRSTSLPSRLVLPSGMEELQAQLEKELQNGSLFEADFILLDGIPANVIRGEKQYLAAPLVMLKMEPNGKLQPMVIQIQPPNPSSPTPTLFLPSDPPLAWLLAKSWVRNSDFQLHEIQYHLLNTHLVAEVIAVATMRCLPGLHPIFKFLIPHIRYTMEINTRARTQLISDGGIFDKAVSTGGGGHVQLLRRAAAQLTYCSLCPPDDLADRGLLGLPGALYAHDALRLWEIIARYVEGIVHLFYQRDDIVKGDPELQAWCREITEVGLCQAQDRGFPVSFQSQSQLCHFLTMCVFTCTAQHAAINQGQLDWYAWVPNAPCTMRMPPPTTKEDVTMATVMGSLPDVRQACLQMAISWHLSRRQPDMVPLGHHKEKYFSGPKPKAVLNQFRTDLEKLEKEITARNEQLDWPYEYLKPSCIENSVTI
#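 Hydroperoxide product was detected by ferrous iron/xylenol orange as the 573 to 405 nm absorbance ratio. Arachidonic acid at 40 uM (final) was turned over for 30 min at room temperature by 150 nM human 12hLO, pH 7.0 Hepes buffer, after 15 min compound preincubation.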
# HT1080 IDH1KD tx – qHTS for induction of synthetic lethality in tumor cells producing 2HG: qHTS for the HT-1080-IDH1KD cell line; HT-1080 IDH1 knockdown viability, ATP luminescence, 48 h; Potency, µM (doses to about 46.1 µM), without a hit: at the top dose activity, negative = toxicity, most hits filed as cytotoxic; 2% of 360,000 active; AID 686971, 2013;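 further: potency means the concentration at half of the fitted maximal effect; 0% = DMSO wells and -100% = cell-free medium wells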
#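 Viability of IDH1-knockdown HT-1080 fibrosarcoma cells was assessed by CellTiter-Glo after 48 h at 37 °C with titrated compound; concentration-effect curves were classified by fit quality and response size.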
# The depositor's hits bear a star; i = inactive; ? = inconclusive; / = no result shown; [ ] = dose if it differs, or a comment. Unless noted, the call rests on the fitted dose curve; in most records, active means well fitted curve in the direction sought with a large enough effect; inconclusive means small, poorly fitted or top-dose-only effect, or another doubt; inactive means no such curve, though single readings can be large; an effect the other way counts as inactive or inconclusive. Unless noted, on the % scale 0 is the no-effect control and ±100 the full control effect.
SMILES,TDP1 cell CPT,HT1080-NT tox,TDP1 cell noCPT,IL-1B inflam inh,12-LOX inh,HT1080 IDH1KD tx
Cc1cc(C)c(NC(=O)CC2(C(=O)O)CCCC2)c(C)c1,/,/,/,/,8%,/
Cc1cc(N2CCN(C)CC2)nc2ccc(NC(=O)Nc3ccccc3Br)cc12,21µM*,/,15µM*,/,?,/
COc1cc(-c2nc3cc(C)ccn3c2NC2CCCCC2)ccc1-c1ccc(C(C)=O)cc1,13µM*,-20%,7.3µM*,?,-30%,?
Nc1c(C(=O)NCc2ccc(F)cc2)c2nc3ccccc3nc2n1CCCN1CCOCC1,?,?,18µM*,-10,?,?
Cc1ccc(S(=O)(=O)CC(=O)N2CCN(c3cccc(C(F)(F)F)c3)CC2)cc1,16µM*,-3%,21µM*,-1,-28%,5%
OC(c1cccc(F)c1)c1ncc(-c2ccc(Oc3ccccc3)cc2)[nH]1 (stereo unspecified),?,16µM*,?,-23,-13%,?
O=c1c2c([N+](=O)[O-])cc([N+](=O)[O-])cc2nc2ccccn12,?,-4%,?,-12,?,1%
CCN1CCC2(CCC1=O)CN(Cc1cccc3cccnc13)CCN2C (stereo unspecified),/,/,/,/,-6%,/
O=C(OCc1ccccc1)c1cnc(Cl)c(Cl)c1,-1%,0%,0%,-4,10%,7%
COc1ccc(NC(=O)Nc2c(C)n(C)n(-c3ccccc3)c2=O)cc1OC,14%,7%,19%,i,2%,-4%
COc1cc(C(=O)NC2CCCCCCC2)cc(OC)c1OC,21%,19%,?,41,26%,7%
COc1ccccc1NCC(=O)NNC(=O)COc1ccc2ccccc2c1,/,/,/,/,2%,/
CCCNc1c(NC(=O)c2c(F)cccc2F)c(=O)oc2ccccc12,/,/,/,/,-5%,/
NC(=O)c1cc([N+](=O)[O-])ccc1NCc1cccnc1,-26%,4%,?,28,5%,28%
N#Cc1ccc(-c2csc(NC(=O)C3CC3)n2)cc1,0.73µM*,13%,0.37µM*,-8,?,8%
CCc1ccc(NC(=O)CSc2ncc(-c3ccc(F)cc3)o2)cc1,/,/,/,/,1%,/
COc1cc(OC)cc(C2=Cc3ccc(OC)cc3C(CC(C)=O)N2c2ccc(-c3cncnc3)cc2)c1 (stereo unspecified),8.2µM*,-15%,?,-15,0%,-8%
COc1ccc(C(=O)NCCC2=CCCCC2)cc1S(=O)(=O)N1CCOCC1,0%,2%,-2%,23,?,6%
Cc1ccc(-c2nnc(Cc3ccc(Cl)cc3)o2)cc1,-18%,13%,?,0,?,4%
CC(C)c1ccc(N2C(=O)N(Cc3ccccc3Cl)c3ccccc3S2(=O)=O)cc1,?,/,18µM*,/,-17%,/
COc1ccc(N(C(=O)c2snc(C(N)=O)c2N)C(C(=O)NC2CCCC2)c2ccco2)c(OC)c1 (stereo unspecified),?,-18%,23µM*,-70*,-3%,?
CC(=O)NNc1nc(-c2ccccc2)c2cc(Cl)ccc2n1,-20%,-5%,-23%,-12,1%,0%
Cc1cc(NC(=O)c2cnn3c(C(F)F)cc(C4CC4)nc23)no1,?,0%,12µM*,-5,-1%,-1%
COc1cccc(CNC(=O)C2CCN(c3nnc(-n4c(C)ccc4C)s3)CC2)c1,?,/,15µM*,/,-25%,/
O=C(Cn1c(NCc2ccccc2)nc2ccccc21)Nc1ccccc1,/,/,/,/,-3%,/
SMILES,TDP1 cell CPT,HT1080-NT tox,TDP1 cell noCPT,IL-1B inflam inh,12-LOX inh,HT1080 IDH1KD tx
O=C(CSc1nc2ccccc2c(=O)n1-c1ccc(F)cc1F)Nc1ccc(N2CCOCC2)cc1,23µM*,-2%,21µM*,-6,10%,-2%
COc1cc(-c2nc(Cn3nnc(C(=O)Nc4ccccc4)c3C)c(C)o2)cc(OC)c1OC,?,/,26µM*,/,-12%,/
O=C(c1c(Cl)nc2sccn12)N1CCN(c2cccc(Cl)c2)CC1,2.3µM*,?,2.3µM*,4,-83%,3.3µM*
CCC(=O)Nc1cccc(C2OC(=O)N(Cc3ccc(C)cc3)C2C(=O)NCC2CC2)c1 (stereo unspecified),/,/,/,/,10%,/
C#CCNC(=O)C[C@@H]1C[C@@]2(C(=O)OC)CCCCC=C2N(CCC2=CCCCC2)C1=O,?,6%,18µM*,0,0%,-1%
CCc1ccc2c(c1)NC(c1cccs1)=NC(c1ccc(F)cc1)=N2,23µM*,/,23µM*,/,-9%,/

# Source: PubChem BioAssay (National Center for Advancing Translational Sciences (NCATS))
